Source: PubChem BioAssay
USP10 inh = human USP10 deubiquitinase inhibition. AID 1645856. actives 1.1% (n = 47,000). purified USP10, Ub-rhodamine fluorescence, 60 min. inhibition, % at 20 µM
USP17 inh = inhibitors of human USP17 deubiquitinase | A8MUK1 | purified USP17, Ub-rhodamine cleavage fluorescence, 3 h | inhibition, % at 50 µM | AID 1645855 | actives 6.5% (n = 47,000)
USP30 inh = human USP30 deubiquitinase inhibition. Q70CQ3. actives 5.3% (n = 47,000). purified USP30, Ub-rhodamine cleavage fluorescence. inhibition, % at 25 µM. AID 1645860
USP28 block = inhibitors of human USP28 deubiquitinase | Q96RU2 | purified USP28, Ub-rhodamine cleavage fluorescence, 30 min | inhibition, % at 25 µM | actives 3% (n = 47,000)
USP8 block = human USP8 deubiquitinase inhibition | actives 4.2% (n = 47,000) | P40818 | purified USP8, Ub-rhodamine cleavage fluorescence, 30 min | inhibition, % at 20 µM | AID 1645853
An asterisk follows results filed as active; i = inactive; nt = not tested or not shown. An excerpt weighted towards active compounds, which were near 14% of everything screened. Cut-off read from the data, not from the text of the source: active = inhibition above about 30%; inactive = the rest.

SMILES	USP10 inh	USP17 inh	USP30 inh	USP28 block	USP8 block
Cc1ccc(Nc2nc3c(S(=O)(=O)c4ccc(C)c(C)c4)nnn3c3ccccc23)cc1C	12	24	25	9	53*
O=C(O)c1cccc(S(=O)(=O)NCc2ccc3c(c2)OCO3)c1	1	9	35*	9	3
Cc1sc(NC(=O)CN(C)C2CCCCC2)nc1-c1ccc2c(c1)CCN2C(=O)c1ccccc1F	-3	16	-38	9	38*
O=C(NCc1ccc(C(F)(F)F)cc1)C1CCN(c2nc3nc[nH]c(=O)c3s2)CC1	2	42*	14	11	-8
Cc1cc(OCC(=O)Nc2ccccc2C#N)nc(-c2ccc(F)cc2)n1	-10	36*	-25	-6	-15
Cn1cncc1CN1CCc2nc3cc(C(C)(C)C)[nH]n3c(=O)c2C1	-3	-26	3	-3	-240
O=C(COc1ccc(C2CCCCC2)cc1)Nc1ccc2oc(-c3cccnc3)nc2c1	3	0	26	-9	-13
COc1ccc2nc(N(Cc3ccncc3)C(=O)c3ccccc3)sc2c1	0	3	-5	0	4
Cc1nc(-c2ccccc2)n(Cc2ccccc2)c(=O)c1CCO	4	-11	nt	nt	14
NCc1ccc([C@@H]2CN(C(=O)c3ccc4ncccc4c3)C[C@H]2c2ccn[nH]2)cc1	-2	68*	nt	nt	-12
Cc1nccn1Cc1noc(-c2ccc3c(c2)OCO3)n1	-1	-8	-4	6	0
Cc1ccc(Cn2nccc2NC(=O)c2snnc2C)cc1	2	-3	12	2	-27
Cc1cc(C)c(NC(=O)C2Nc3ccccc3S(=O)(=O)N2)c(C)c1 (configuration not stated)	0	17	15	7	2
COc1ccc(CNc2ncc(C(=O)NCc3ccc(C)o3)c(C)n2)cc1	-4	-96	-425	-90	-33
Oc1cc(OCc2cccc(C(F)(F)F)c2)ccc1-c1ccn[nH]1	22	42*	13	81*	75*
CN1CCCC12CCCN(C(=O)c1ccc(Cl)cc1)C2 (configuration not stated)	3	-4	-3	-11	-51
O=C(Nc1ccc(Cl)cc1)C1CCCN(c2ncccn2)C1 (configuration not stated)	-1	10	15	10	33*
Cc1c(C(=O)N=CN(C)C)sc(C#N)c1-c1ccccc1	-2	18	32*	7	1
Cc1ccc(NC(=O)CN(C)C(=O)c2cn(-c3ccccc3)nc2-c2cccnc2)cc1	-1	nt	-15	-11	-38
Cc1ccc(N2CC(c3nc4ccccc4n3CCOc3cccc(C)c3)CC2=O)cc1 (configuration not stated)	69*	48*	47*	16	95*
CC1=C(C(=O)NCc2ccccc2)C(c2cccc(F)c2)n2ncnc2N1 (configuration not stated)	0	11	33*	8	22
COc1ccc(-c2cc(-c3ccc(F)cc3)[nH]c(=O)c2C#N)cc1	40*	nt	79*	16	58*
CCc1nc(-c2cccc(NC(=O)c3ccc(C#N)cc3F)c2)no1	2	43*	24	51*	12
O=C(Nc1ccc2c(c1)OCO2)c1cc(-c2ccncc2)nc2ccccc12	-4	15	-39	-1	35*
Cc1noc(-c2c(C)[nH]c(C)c2S(=O)(=O)NCc2ccc(F)cc2)n1	4	-3	-19	-4	-2
SMILES	USP10 inh	USP17 inh	USP30 inh	USP28 block	USP8 block
Cc1ccc(Cl)cc1S(=O)(=O)NCCc1ccc2c(c1)CCCN2C	-11	-19	-183	-49	-12
COc1ccccc1-c1nc(-c2nnn(-c3ccc(C)cc3)c2C)no1	7	7	0	11	11
CCOC(=O)c1c(C)oc2ccc(N(C(=O)c3ccncc3)S(=O)(=O)c3ccc(OCC)cc3)cc12	0	-17	-12	38*	-30
O=C(c1cc(-c2ccco2)[nH]n1)N1CCC(Cn2cccn2)CC1	-4	-111	i	-125	-6
NC(=O)c1ccc(N2CCN(c3ccccc3O)CC2)c([N+](=O)[O-])c1	1	32*	-10	12	12
CC(C)(C)c1cc(NC(=O)C2CCCO2)no1 (configuration not stated)	1	-3	-13	-9	-4
COc1ccc(CC(NC(C)=O)C(=O)NC2CCN(c3nc(OC)nc(OC)n3)CC2)cc1 (configuration not stated)	0	17	32*	18	7
COc1ccc(OC)c(NC(=O)c2sccc2Oc2ccc(F)cc2[N+](=O)[O-])c1	1	9	30*	10	1
Cc1nc(-c2cccc(NC(=O)c3ccc(C)c(NC(=O)c4ccco4)c3)c2)cs1	11	43*	28	22	15
Clc1ccc2c(NCc3cccs3)ncnc2c1	2	12	22	34*	8
O=C(CCc1nc2sc3c(c2c(=O)[nH]1)CCCCC3)NCc1ccc2c(c1)OCO2	-1	5	-9	0	-4
C[C@]12CN(Cc3n[nH]nc3-c3ccccc3)C[C@H]1NC(=O)c1ccccc1C2=O	-1	-3	-3	0	-2
COC(=O)C(NC(=O)CCc1c(C)nc2nc(C)nn2c1C)C(C)C (configuration not stated)	-2	-11	-2	-8	0
CCc1ccccc1NC(=O)c1cc(-c2ccccn2)n[nH]1	5	73*	38*	13	6
Cc1ccccc1NC(=O)Cn1c(N2CCOCC2)nc2cc(C)n(C)c2c1=O	-6	36*	62*	10	5
O=C(Cn1cc(S(=O)(=O)Cc2ccc(Cl)cc2)c2ccccc21)N1CCCCC1	3	3	75*	1	3
CCCNc1cc(N2CCCC(CCC(=O)N3CCN(C)CC3)C2)ncn1 (configuration not stated)	-1	-15	-18	-10	-156
O=C(CN1CCOCC1)Nc1nc(-c2ccc3c(c2)CCN3C(=O)C2CC2)cs1	0	0	-7	-7	-11
O=C(CCn1nnc2ccccc21)N1CCCC(c2ccnc3ncnn23)C1 (configuration not stated)	-1	-4	19	-3	-32
COc1ccc2c(c1)CCc1c-2n[nH]c1C(=O)N1CCN(c2ncccn2)CC1	0	0	-1	-2	-30
COC(=O)N1C2CCC3(CC2)OC(=O)N(C)CC13 (configuration not stated)	3	0	28	6	13
Cn1c(SCC(=O)NC2CCCC2)nnc1-c1nc(-c2ccccc2)no1	0	16	24	6	9
CCn1c(=O)n(CC(=O)Nc2ccc3c(c2)OCO3)c(=O)c2ccccc21	2	6	6	0	1
Cn1c(=O)n(Cc2ccccc2F)c(=O)c2c1nc1n2CCCN1Cc1ccccc1	7	7	40*	22	-12
